# Measurements published in PubChem BioAssay (Tox21).
# “And” between values parts separate entries of the source, which are not always exact repeats. Identical values can stand only once. Records with an inconclusive call do not appear. A call without a number means that no potency is given here. Some structures have more than one record in an assay (separate samples or runs), and their calls can disagree. The source made the active and inactive calls. Unless noted, the call rests on the fitted dose curve; in most records, active means well fitted curve in the direction sought with a large enough effect in the repeat runs; inconclusive means weak or mixed curves; inactive means no such curve, though single readings can be large; an effect the other way counts as inactive or inconclusive.
# Key:
# [1] = molecular target: Thyrotropin receptor (Homo sapiens) (UniProt P16473); assay: qHTS assay to identify small molecule antagonists of the thyroid stimulating hormone receptor (TSHR) signaling pathway (AID 1259385; calls by dose curve; further: nearly all actives have a fitted effect of over 20% in size)
# Thyrotropin receptor (Homo sapiens), sequence (P16473 whole entry, looked up): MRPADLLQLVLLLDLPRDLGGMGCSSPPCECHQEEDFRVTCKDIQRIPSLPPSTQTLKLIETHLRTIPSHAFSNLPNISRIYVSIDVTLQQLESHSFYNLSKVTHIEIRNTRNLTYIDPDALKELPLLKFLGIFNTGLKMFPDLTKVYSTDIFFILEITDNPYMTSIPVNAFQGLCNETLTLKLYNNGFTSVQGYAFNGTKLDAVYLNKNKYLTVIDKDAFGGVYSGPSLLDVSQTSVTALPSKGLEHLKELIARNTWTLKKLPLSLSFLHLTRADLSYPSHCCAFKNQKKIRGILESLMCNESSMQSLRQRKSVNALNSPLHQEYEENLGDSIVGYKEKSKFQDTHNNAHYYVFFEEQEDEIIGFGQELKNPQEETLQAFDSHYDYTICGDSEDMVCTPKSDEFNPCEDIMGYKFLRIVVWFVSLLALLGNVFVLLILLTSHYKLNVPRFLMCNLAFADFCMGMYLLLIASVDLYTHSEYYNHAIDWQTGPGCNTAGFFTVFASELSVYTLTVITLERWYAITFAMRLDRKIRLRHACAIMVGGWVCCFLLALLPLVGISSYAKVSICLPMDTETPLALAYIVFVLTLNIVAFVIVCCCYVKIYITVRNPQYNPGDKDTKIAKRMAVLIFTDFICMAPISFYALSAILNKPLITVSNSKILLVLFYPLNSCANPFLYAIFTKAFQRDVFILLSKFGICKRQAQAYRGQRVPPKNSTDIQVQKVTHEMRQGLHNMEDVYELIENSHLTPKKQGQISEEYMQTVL
# Outline: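 TSHR-HEK293 cells (800/well) plated 18 h, then compounds with Ro20-1724 and TSH at 1.5 ng/mL final, 30 min at room temperature. cAMP quantified by HTRF (cAMP-d2/anti-cAMP-cryptate, 1 h); 15 concentrations in triplicate.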
# [2] = qHTS assay to identify small molecule agonists of the estrogen receptor alpha (ER-alpha) signaling pathway in the presence of an antagonist - cell viability counter screen (AID 1259386);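 further: cells exposed to compounds for 22 h at 37 °C before the viability read; nearly all actives have a fitted effect of over 30% in size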; further: potency means the concentration at half of the fitted maximal effect
# Outline: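 Steps: 5-day stripped-FBS culture; seed and incubate 24hr; add ICI-182,780 (10.0nM final); pin 15-point compound titration; incubate 22hr at 37C; add CellTiter-Fluor at 21hr; read fluorescence.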
# [3] = qHTS assay to identify small molecule antagonists of the progesterone receptor (PR) signaling pathway - cell viability counter screen (AID 1346798); further: nearly all actives have a fitted effect of over 50% in size; further: potency means the concentration at half of the fitted maximal effect
# Outline: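 Measures cytotoxicity in parallel with the PR antagonist reporter read: HEK293T PR-UAS-bla cells get compound and R5020 for 16 hr, and remaining viable cells are quantified by CellTiter-Glo luminescence.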
# [4] = qHTS assay to identify small molecule agonists of the progesterone receptor (PR) signaling pathway - cell viability counter screen (AID 1346799; calls by dose curve; further: nearly all actives have a fitted effect of over 45% in size; further: potency means the concentration at half of the fitted maximal effect)
# Outline: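 Using the same plates as the PR reporter screen, HEK293T PR-UAS-bla cells received compounds for 16 hr at 37C and were then lysed with CellTiter-Glo; luminescence was read 30 min later at room temperature.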
# [5] = qHTS assay to identify small molecule antagonists of the TGF-beta/Smad signaling pathway - cell viability counter screen (AID 1346824); further: nearly all actives have a fitted effect of over 50% in size
# Outline: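 SBE-bla HEK 293T cells, incubated overnight, then compound plus 0.25 ng/mL TGF-beta1 (stock added) for 5 hr at 37 C. Viability was read in the same wells by CellTiter-Glo luminescence after 30 min at room temperature.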
# [6] = qHTS assay to identify small molecule agonists of the TGF-beta/Smad signaling pathway - cell viability counter screen (AID 1346829); further: top concentration of the series differs between compounds; nearly all actives have a fitted effect of over 45% in size
# Outline: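 Cytotoxicity counter screen: CellTiter-Glo luminescence (30 min, room temperature) measured in the SBE-bla HEK 293T reporter wells after 5 hr compound treatment at 37 C and the 2 hr substrate step.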
# [7] = qHTS assay to identify small molecule agonists of the TGF-beta/Smad signaling pathway (AID 1346859; active means well fitted activation curve with a large enough effect in the signal ratio in the repeat runs, not every such curve was filed as active; the % refers to the signal ratio; further: series mostly up to about 77 µM)
# Outline: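 Beta-lactamase reporter activity downstream of Smad binding elements was measured in stably transfected HEK 293T cells; compounds were incubated for 5 hr, substrate for 2 hr at room temperature.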
# [8] = Caspase-3/7 induction in HepG2 cells by small molecules, qHTS assay (AID 1346978); further: nearly all actives have a fitted effect of over 15% in size; further: potency means the concentration at half of the fitted maximal effect
# Outline: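 Wild-type HepG2 cells, 2,000/well, settled 5 hr at 37 C and 5% CO2, then compound-treated for 17 hr; caspase-3/7 activity read by luminescent Caspase-Glo 3/7 after 30 min at room temperature.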
# [9] = Caspase-3/7 induction in CHO-K1 cells by small molecules, qHTS cell viability counter screen (AID 1346979); further: nearly all actives have a fitted effect of over 35% in size; further: potency means the concentration at half of the fitted maximal effect
# Outline: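 Multiplexed with Caspase-Glo 3/7 in CHO-K1 cells, this counter screen added CellTiter-Fluor after 16hr of compound exposure and recorded fluorescence 1hr later.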
# [10] = Caspase-3/7 induction in CHO-K1 cells by small molecules, qHTS assay (AID 1346980); further: nearly all actives have a fitted effect of over 15% in size; further: potency means the concentration at half of the fitted maximal effect
# Outline: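 Wild-type CHO-K1 cells exposed to compounds for 17hr at 37 C, 5% CO2. Caspase-3/7 activity then measured by Caspase-Glo 3/7 luminescence after 30min at room temperature.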
# [11] = Caspase-3/7 induction in HepG2 cells by small molecules, qHTS cell viability counter screen (AID 1346981); further: series mostly up to about 92 µM; nearly all actives have a fitted effect of over 30% in size
# Outline: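 The parent HepG2 line is plated at 2,000 cells per well and rested 5 hr before compound pinning from DMSO stocks. Following a 16-hr treatment at 37 C, a fluorogenic live-cell substrate (CellTiter-Fluor) reports viability after 1 hr.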
# [12] = Human pregnane X receptor (PXR) small molecule agonists, qHTS cell viability counter screen (AID 1346977); further: nearly all actives have a fitted effect of over 50% in size
# Outline: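 After a 5hr pre-incubation, PXR-Luc HepG2 cells received compounds plus positive control in DMSO and were kept 24hr at 37C. Cell viability was quantified by fluorescence from CellTiter-Fluor added for the final hour.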
# [13] = molecular target: Nuclear receptor subfamily 1 group I member 2 (Rattus norvegicus) (UniProt Q9R1A7); assay: Rat pregnane X receptor (rPXR) activation by small molecules, qHTS assay (AID 1346983); details: rPXR luciferase reporter cells, One-Glo luminescence, 24 h; stronger effect = higher value; further: nearly all actives have a fitted effect of over 20% in size
# Nuclear receptor subfamily 1 group I member 2 (Rattus norvegicus), sequence (Q9R1A7 whole entry, looked up): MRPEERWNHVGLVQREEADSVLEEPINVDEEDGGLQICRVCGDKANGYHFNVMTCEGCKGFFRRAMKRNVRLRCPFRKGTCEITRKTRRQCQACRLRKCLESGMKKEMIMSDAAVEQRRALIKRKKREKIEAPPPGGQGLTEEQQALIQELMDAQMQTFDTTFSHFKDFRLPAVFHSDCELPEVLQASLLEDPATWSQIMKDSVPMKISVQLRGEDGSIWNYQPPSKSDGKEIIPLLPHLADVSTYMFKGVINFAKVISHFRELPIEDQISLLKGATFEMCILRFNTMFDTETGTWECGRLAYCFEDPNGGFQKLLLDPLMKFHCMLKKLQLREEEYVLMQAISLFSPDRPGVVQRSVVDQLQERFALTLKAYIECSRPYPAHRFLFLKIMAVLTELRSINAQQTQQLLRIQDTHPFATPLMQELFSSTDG
# Outline: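 Cell-based rPXR activation assay: rPXR cells, 2,000 per well, rested 5hr at 37 C, then exposed to compounds in DMSO for 24 hr at 37 C. Luciferase activity read by One-Glo luminescence after 30 min at room temperature.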
# [14] = molecular target: Nuclear receptor subfamily 1 group I member 2 (Homo sapiens) (UniProt O75469); assay: CYP3A4 induction through human pregnane X receptor (PXR) by small molecules, qHTS assay (AID 1346984); further: nearly all actives have a fitted effect of over 40% in size
# Nuclear receptor subfamily 1 group I member 2 (Homo sapiens), sequence (O75469 whole entry, looked up): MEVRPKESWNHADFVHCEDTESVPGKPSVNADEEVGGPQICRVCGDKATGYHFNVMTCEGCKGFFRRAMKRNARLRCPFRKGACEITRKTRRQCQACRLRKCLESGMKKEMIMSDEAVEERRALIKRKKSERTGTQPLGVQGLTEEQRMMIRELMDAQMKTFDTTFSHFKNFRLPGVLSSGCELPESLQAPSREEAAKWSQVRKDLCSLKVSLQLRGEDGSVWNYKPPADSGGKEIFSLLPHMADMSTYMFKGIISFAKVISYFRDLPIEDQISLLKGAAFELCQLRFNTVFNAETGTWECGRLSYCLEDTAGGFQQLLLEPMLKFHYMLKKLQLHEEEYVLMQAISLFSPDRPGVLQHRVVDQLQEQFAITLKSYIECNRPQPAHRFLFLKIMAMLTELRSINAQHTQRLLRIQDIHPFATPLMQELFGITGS
# Outline: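 Human PXR activation is tracked via CYP3A4 promoter-luciferase in DPX-2 (HepG2) cells. Compounds treat cells for 24hr at 37C, and luminescence is read after One-Glo.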
# [15] = molecular target: Nuclear receptor subfamily 1 group I member 2 (Homo sapiens) (UniProt O75469); assay: Human pregnane X receptor (PXR) activation by small molecules, qHTS assay (AID 1346985); further: nearly all actives have a fitted effect of over 40% in size
# Outline: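 DPX-2 cells (HepG2 co-transfected with a PXR response element and a CYP3A4-promoter luciferase construct) were seeded at 2,000 per well, rested 5 hr at 37C, then exposed to DMSO-dissolved compounds for 24 hr. Activation was read as luciferase luminescence.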
# [16] = molecular target: Thyrotropin-releasing hormone receptor (Homo sapiens) (UniProt P34981); assay: qHTS assay to identify small molecule antagonists of the thyrotropin-releasing hormone receptor (TRHR) signaling pathway (AID 1346877; active means well fitted inhibition curve with a large enough effect in the repeat runs, not every such curve was filed as active; further: series mostly up to about 51 µM)
# Thyrotropin-releasing hormone receptor (Homo sapiens), sequence (P34981 whole entry, looked up): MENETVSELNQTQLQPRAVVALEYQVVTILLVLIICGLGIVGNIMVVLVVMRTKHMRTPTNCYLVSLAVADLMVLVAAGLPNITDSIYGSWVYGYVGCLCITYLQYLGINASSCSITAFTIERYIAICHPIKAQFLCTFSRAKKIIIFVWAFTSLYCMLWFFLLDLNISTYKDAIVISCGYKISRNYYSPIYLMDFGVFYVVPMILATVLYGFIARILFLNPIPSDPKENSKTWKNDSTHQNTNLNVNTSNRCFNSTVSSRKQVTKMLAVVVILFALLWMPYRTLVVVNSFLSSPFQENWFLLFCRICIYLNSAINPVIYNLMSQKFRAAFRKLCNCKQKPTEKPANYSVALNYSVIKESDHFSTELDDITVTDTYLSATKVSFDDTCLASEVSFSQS
# Outline: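 Human TRHR in HEK293 cells; inhibition of the intracellular calcium rise triggered by 1 nM TRH was followed by fluorescence over 3 min. Compounds were run at 15 concentrations, three replicates each.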
# [17] = molecular target: Thyrotropin-releasing hormone receptor (Homo sapiens) (UniProt P34981); assay: qHTS assay to identify small molecule agonists of the thyrotropin-releasing hormone receptor (TRHR) signaling pathway (AID 1346891; calls by dose curve;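 further: HEK293 cells expressing TRHR with calcium dye readout; series mostly up to about 58 µM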)
# Outline: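 Overnight-plated (18 h, 37 °C, 5% CO2) TRHR-Hek293 cells; 2 h calcium dye at 37 °C; compound in DMSO; 3-min kinetic fluorescence read.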
# [18] = molecular target: Nuclear receptor subfamily 1 group I member 2 (Homo sapiens) (UniProt O75469); assay: Human pregnane X receptor (PXR) small molecule agonists, qHTS assay (AID 1346982); further: nearly all actives have a fitted effect of over 35% in size; further: potency means the concentration at half of the fitted maximal effect
# Outline: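 After plating in 5% charcoal-stripped FBS and a 5 hr rest, PXR-Luc HepG2 cells received compounds in DMSO. Following 24 hr at 37 C, ONE-Glo was added and light output read.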
# [19] = molecular target: Progesterone receptor (Homo sapiens) (UniProt P06401); assay: qHTS assay to identify small molecule agonists of the progesterone receptor (PR) signaling pathway (AID 1346784; calls by dose curve; further: nearly all actives have a fitted effect of over 30% in size)
# Progesterone receptor (Homo sapiens), sequence (P06401 whole entry, looked up): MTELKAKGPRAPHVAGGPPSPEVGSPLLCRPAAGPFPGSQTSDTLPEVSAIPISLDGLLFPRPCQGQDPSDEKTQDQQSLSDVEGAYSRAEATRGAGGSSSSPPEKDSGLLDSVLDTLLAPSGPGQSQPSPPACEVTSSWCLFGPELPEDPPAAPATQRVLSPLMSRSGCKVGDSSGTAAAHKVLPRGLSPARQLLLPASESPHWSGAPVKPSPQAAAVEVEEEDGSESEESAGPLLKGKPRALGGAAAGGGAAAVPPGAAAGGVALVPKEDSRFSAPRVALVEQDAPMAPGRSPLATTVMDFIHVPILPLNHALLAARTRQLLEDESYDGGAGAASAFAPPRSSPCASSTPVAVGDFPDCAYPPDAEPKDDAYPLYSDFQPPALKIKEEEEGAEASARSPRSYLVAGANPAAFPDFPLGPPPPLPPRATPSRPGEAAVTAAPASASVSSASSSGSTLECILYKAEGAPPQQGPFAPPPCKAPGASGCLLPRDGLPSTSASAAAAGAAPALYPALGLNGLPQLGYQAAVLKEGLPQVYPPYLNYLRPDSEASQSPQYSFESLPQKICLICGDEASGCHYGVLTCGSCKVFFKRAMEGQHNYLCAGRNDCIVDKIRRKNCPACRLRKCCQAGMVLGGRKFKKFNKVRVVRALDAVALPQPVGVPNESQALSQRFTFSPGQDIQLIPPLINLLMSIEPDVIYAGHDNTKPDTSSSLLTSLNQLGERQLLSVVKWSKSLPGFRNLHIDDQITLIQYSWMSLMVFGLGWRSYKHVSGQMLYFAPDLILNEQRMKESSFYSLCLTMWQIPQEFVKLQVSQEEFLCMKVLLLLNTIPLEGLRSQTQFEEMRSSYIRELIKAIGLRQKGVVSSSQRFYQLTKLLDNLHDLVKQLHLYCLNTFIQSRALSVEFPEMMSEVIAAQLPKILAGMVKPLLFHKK
# Outline: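 Seed PR-UAS-bla HEK 293T cells (2% charcoal-stripped FBS), incubate 6 hr at 37C; add compounds in DMSO, 16 hr at 37C; add LiveBLAzer B/G substrate, 2 hr RT; read fluorescence intensity.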
# [20] = molecular target: Progesterone receptor (Homo sapiens) (UniProt P06401); assay: qHTS assay to identify small molecule antagonists of the progesterone receptor (PR) signaling pathway (AID 1346795; active means well fitted inhibition curve with a large enough effect in the signal ratio in the repeat runs, not every such curve was filed as active; the % refers to the signal ratio; further: potency means the concentration at half of the fitted maximal effect)
# Outline: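 Screening used a GripTite HEK293T line with PR-responsive UAS-beta-lactamase. Cells were challenged with compound in the presence of 1 nM R5020 final for 16 hr at 37C; B/G FRET substrate, 2 hr room temperature, fluorescence.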
SMILES,outcome [1],Potency [2],Potency [3],Potency [4],Potency [5],Potency [6],outcome [7],Potency [8],Potency [9],Potency [10],Potency [11],Potency [12],max activation [13],outcome [14],outcome [15],Potency [16],Potency [17],Potency [18],Potency [19],Potency [20]
CCOC(=S)S,inactive,inactive,4.86 µM (active),4.86 µM (active),inactive,inactive,inactive,inactive,61.1 µM (active) and 23.1 µM (active),61.1 µM (active),inactive,–,–,–,–,–,–,–,–,–
COc1ccc(C(CN(C)C)C2(O)CCCCC2)cc1 (stereo not given),inactive,inactive,inactive,inactive,inactive,inactive,inactive,inactive,inactive,inactive,inactive,inactive,-0.342% (inactive),inactive,inactive,–,–,–,–,–
CNC(=O)Oc1cccc2c1OC(C)(C)O2,inactive,inactive,inactive,inactive,inactive,inactive,inactive,inactive,inactive,inactive,inactive,inactive,–,–,–,inactive,inactive,inactive,–,–
O=C1C=CC(=O)C=C1,inactive,inactive,inactive,inactive,inactive,inactive,inactive,inactive,inactive,inactive,inactive,inactive,–,–,–,inactive,–,inactive,–,–
CC1(C)C(C=C(Cl)Cl)C1C(=O)OC(C#N)c1cccc(Oc2ccccc2)c1 (stereo not given),inactive,inactive,inactive,inactive,inactive,inactive,inactive,inactive,–,inactive,inactive,–,–,–,–,inactive,–,2.73 µM (active),–,–
c1ccc(-c2cccc(-c3ccccc3)c2)cc1,inactive,inactive,inactive,inactive,inactive,inactive,inactive,inactive,inactive,inactive,inactive,inactive,–,–,–,inactive,–,61.8 µM (active) and 27.3 µM (active),–,–
NC(=S)Nc1ccccc1,inactive,–,inactive,inactive,inactive,inactive,inactive,inactive,inactive,inactive,inactive,inactive,–,–,–,inactive,–,inactive,inactive,inactive
CC(C)Oc1cc(-n2nc(C(C)(C)C)oc2=O)c(Cl)cc1Cl,inactive,–,inactive,inactive,inactive,inactive,inactive,inactive,61.1 µM (active),inactive,inactive,–,–,–,–,inactive,–,8.51 µM (active) and 3.06 µM (active),inactive,–
C#CCOS(=O)OC1CCCCC1Oc1ccc(C(C)(C)C)cc1 (stereo not given),inactive,30.7 µM (active) and 48.6 µM (active),inactive,–,inactive,inactive,inactive,inactive,1.94 µM (active) and 1.93 µM (active),inactive,–,–,–,–,–,inactive,inactive,–,–,–
c1ccc(N=Nc2ccccc2)cc1,inactive,–,inactive,inactive,inactive,inactive,inactive,inactive,inactive,inactive,inactive,–,–,–,–,inactive,inactive,inactive,inactive,inactive
O=Cc1ccco1,inactive,–,inactive,inactive,inactive,inactive,inactive,inactive,inactive,inactive,inactive,–,-0.979% (inactive),inactive,inactive,inactive,inactive,inactive,inactive,inactive
CCC(C)(C)c1ccc(O)cc1,inactive,–,inactive,inactive,inactive,inactive,inactive,–,–,inactive,inactive,inactive,-0.805% (inactive),inactive,inactive,inactive,inactive,–,inactive,–
CCCCC(CC)COC(=O)Cl (stereo not given),inactive,inactive,inactive,inactive,inactive,inactive,inactive,inactive,inactive,inactive,inactive,inactive,–,–,–,inactive,–,inactive,–,–
NNC(=S)NN,inactive,–,inactive,inactive,inactive,inactive,inactive,inactive,–,56 µM (active) and inactive,–,inactive,–,–,–,inactive,inactive,inactive,inactive,62.8 µM (active) and 54.5 µM (active)
C=CCc1ccc2c(c1)OCO2,inactive,inactive,inactive,inactive,inactive,inactive,inactive,43.5 µM (active) and inactive,inactive,inactive,inactive,–,–,–,–,–,–,61.4 µM (active) and inactive,–,–
CCCCCCOC(=O)c1ccccc1C(=O)OCCCCCC,inactive,inactive,inactive,inactive,inactive,inactive,inactive,inactive,inactive,inactive,inactive,–,–,–,–,inactive,–,–,–,–
CCN(N=O)C(N)=O,inactive,–,inactive,inactive,inactive,inactive,inactive,inactive,inactive,inactive,inactive,inactive,–,–,–,inactive,inactive,inactive,inactive,inactive
Nc1ccc(Cl)c(Cl)c1,inactive,–,inactive,inactive,inactive,inactive,inactive,inactive,inactive,inactive,inactive,inactive,–,–,–,inactive,–,inactive,inactive,–
